Measurements: PubChem BioAssay (NCATS)
Results filed as inconclusive are left out. A call without a number means that no potency is given here. Calls of active or inactive are those of the source. Unless noted, calls come from the whole dose curve.

Test system: not listed separately
Experiment: qHTS for Inhibitors of the Functional Ribonucleoprotein Complex (vRNP) of Lymphocytic Choriomeningitis Arenaviruses (LCMV): Viability assay - alamar blue signal for LCMV Primary Screen (AID 1347085; calls by dose curve; tested in HEK293 reporter line; note: nearly all actives have a fitted effect of over 80% in size; note: potency is the fitted concentration of half-maximal effect)
Conditions: alamar blue viability counter-screen, LCMV vRNP screen cells; series mostly up to 57.5 µM

Structure (SMILES)	Potency
C=C1C(O)C[C@H]2C(=C)CCC3[C@H](OC(=O)[C@]3(O)CO)[C@@H]12 (stereo not given in full)	inactive
CC(=O)NCC(=O)N1[C@H]2CC[C@H]1c1cc(Nc3ncc(C(F)(F)F)c(NC4CCC4)n3)ccc12	9.68 µM (active)
C=C1[C@H]2CC[C@@H]3[C@H]2C(C)(C)CCC[C@]13C	inactive
CC(C)CCOC(=O)c1ccccc1	inactive
O=C(O)[C@H](O)[C@@H](O)C(=O)O	inactive
Cc1nc(C(N)=O)nc2ccccc12	inactive
C[C@]12CCC(=O)C=C1[C@@H]1CC1[C@H]1[C@H]3[C@@H]4C[C@H]4[C@@]4(CCC(=O)O4)[C@@]3(C)CC[C@H]12 (stereo not given in full)	inactive
CCCC1CCC(=O)O1 (stereo not given)	inactive
Nc1ccn([C@@H]2O[C@H](CO)[C@@H](OP(=O)(O)O)[C@H]2O)c(=O)n1	inactive
CC1CC(C)C(=O)C1=O (stereo not given)	inactive
CC(=O)OC[C@]12CCC(C)=C[C@H]1O[C@@H]1[C@H](O)[C@@H](OC(C)=O)[C@@]2(C)[C@]12CO2	inactive
CC(=O)CCC1=C(C)CCCC1(C)C	inactive
OC(c1cc(C(F)(F)F)nc2c(C(F)(F)F)cccc12)C1CCCCN1 (stereo not given)	inactive
C[C@@H]1[C@H](C)CC[C@]2(C(=O)O)CC[C@]3(C)C(=CC[C@@H]4[C@@]5(C)C[C@@H](O)[C@H](O)[C@@](C)(CO)[C@H]5CC[C@]43C)[C@@H]12	inactive
C[C@H]1[C@H](C)CC[C@]2(C)CC[C@]3(C)C(=CC(=O)C4[C@@]5(C)CC[C@H](O)C(C)(C)C5CC[C@]43C)[C@H]12 (stereo not given in full)	inactive
O=C(/C=C/c1ccc(O)cc1)OC[C@H]1O[C@@H](Oc2c(-c3ccc(O)cc3)oc3cc(O)cc(O)c3c2=O)[C@H](O)[C@@H](O)[C@@H]1O	inactive
O=C1CCCCCCCCCCCCCCO1	inactive
CC(=O)c1c(O)cc(O)cc1O	inactive
O=C(/C=C/c1ccccc1)OC/C=C/c1ccccc1	inactive
CC(C)c1noc(N2CCC(COc3ccc(-c4ccc(S(C)(=O)=O)cc4)nc3)CC2)n1	inactive

Structure (SMILES)	Potency
CCN1CCN(C(=O)N[C@H](C(=O)N[C@@H]2C(=O)N3C(C(=O)O)=C(CSc4nnnn4C)CS[C@@H]23)c2ccc(O)cc2)C(=O)C1=O	inactive
CC(=O)OCC1=C(C(=O)O)N2C(=O)[C@@H](NC(=O)Cc3ccccc3)[C@H]2SC1	inactive
CC1OC(OC2C(CO)OC(OCC3OC(OC(=O)[C@@]45CCC(C)(C)C[C@@H]4C4=CC[C@@H]6[C@@]7(C)CCC(OC8OCC(O)C(O)C8OC8OC(C)C(O)C(O)C8O)[C@@](C)(CO)C7CC[C@@]6(C)[C@]4(C)CC5)C(O)C(O)C3O)C(O)C2O)C(O)C(O)C1O (stereo not given in full)	inactive
Cc1cc(OCCCc2c(C(=O)O)n(Cc3cccnc3)c3c(-c4c(COc5ccc(N6CCN([S+](C)(=O)[O-])CC6)cc5)nn(C)c4C)cccc23)cc(C)c1Cl	inactive
O=c1cc(-c2ccc(O)c(O)c2)oc2ccccc12	inactive
CC/C=C\CCOC(=O)C(C)C	inactive
CC(=O)O[C@H]1C(=O)[C@@]2(C)C([C@H](OC(=O)c3ccccc3)[C@]3(O)C[C@H](OC(=O)[C@H](O)[C@@H](NC(=O)c4ccccc4)c4ccccc4)C(C)=C1C3(C)C)[C@]1(OC(C)=O)CO[C@@H]1C[C@H]2O (stereo not given in full)	inactive
CC1CCC(C(C)(C)S)C(=O)C1 (stereo not given)	inactive
O=C1CCC[C@H]2[C@@H]3CCCN4CCC[C@H](CN12)[C@H]34	inactive
C/C=C(/C)C(=O)OC1Cc2c(ccc3ccc(=O)oc23)OC1(C)C (stereo not given)	inactive
COc1ccc(C(=O)OC2CC3CCC(C2)[N+]3(C)[O-])cc1OC (stereo not given)	inactive
CCCCCCCCCCOC(C)=O	inactive
OC[C@H]1O[C@@H](O[C@H]2[C@@H](O)[C@@](O)(CO)O[C@@H]2CO)[C@H](O)[C@@H](O)[C@@H]1O	inactive
CCCCCCCCC(=O)OCC	inactive
COC(=O)C1(Cc2ccc(O)cc2)OC(=O)C(O)=C1c1ccc(O)cc1 (stereo not given)	inactive
C[C@H]1O[C@@H](O[C@H]2CC[C@@]3(C)C(CC[C@]4(C)C3C=C[C@]35OC[C@@]6(CCC(C)(C)C[C@H]63)[C@@H](O)C[C@]54C)[C@]2(C)CO)[C@H](O)[C@@H](O[C@@H]2O[C@H](CO)[C@@H](O)[C@H](O)[C@H]2O)[C@H]1O (stereo not given in full)	inactive
COc1ccc([C@@H]2[C@@H](O)[C@H](O)[C@@H](C)N2C)cc1OC	inactive
COc1cc(C(=O)O[C@H]2C/C(C)=C/CC/C(C)=C/[C@@H](O)C2C(C)C)ccc1O (stereo not given in full)	inactive
COc1c2ccc(OCC/C(C)=C/C(=O)C=C(C)C)cc2nc2occc12	inactive
O=Cc1ccc(O)cc1O	inactive

Biological target: Nucleoprotein (Lymphocytic choriomeningitis virus (strain Armstrong)) (UniProt P09992)
Sequence (P09992 whole entry, looked up): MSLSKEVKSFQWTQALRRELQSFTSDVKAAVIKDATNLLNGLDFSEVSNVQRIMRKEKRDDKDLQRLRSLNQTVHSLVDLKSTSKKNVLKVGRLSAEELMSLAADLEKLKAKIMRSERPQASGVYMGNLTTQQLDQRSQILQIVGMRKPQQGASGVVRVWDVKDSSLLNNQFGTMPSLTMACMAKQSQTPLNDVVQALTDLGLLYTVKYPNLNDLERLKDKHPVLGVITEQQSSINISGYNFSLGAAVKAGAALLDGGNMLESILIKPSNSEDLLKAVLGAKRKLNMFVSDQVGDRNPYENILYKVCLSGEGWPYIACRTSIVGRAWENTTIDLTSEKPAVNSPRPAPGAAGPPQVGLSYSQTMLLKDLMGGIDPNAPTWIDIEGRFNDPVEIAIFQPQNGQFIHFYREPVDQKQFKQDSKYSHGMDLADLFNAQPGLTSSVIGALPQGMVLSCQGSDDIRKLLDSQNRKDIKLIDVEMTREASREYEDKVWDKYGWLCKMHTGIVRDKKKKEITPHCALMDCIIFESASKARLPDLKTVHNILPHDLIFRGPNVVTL
Experiment: qHTS for Inhibitors of the Functional Ribonucleoprotein Complex (vRNP) of Lymphocytic Choriomeningitis Arenaviruses (LCMV): LCMV Primary Screen - GLuc reporter signal (AID 1347086); note: nearly all actives have a fitted effect of over 70% in size
Conditions: LCMV minigenome vRNP cell assay, Gaussia luciferase reporter; series mostly up to 57.5 µM

Structure (SMILES)	Potency
C=C1C(O)C[C@H]2C(=C)CCC3[C@H](OC(=O)[C@]3(O)CO)[C@@H]12 (stereo not given in full)	inactive
CC(=O)NCC(=O)N1[C@H]2CC[C@H]1c1cc(Nc3ncc(C(F)(F)F)c(NC4CCC4)n3)ccc12	inactive
C=C1[C@H]2CC[C@@H]3[C@H]2C(C)(C)CCC[C@]13C	inactive
CC(C)CCOC(=O)c1ccccc1	inactive
O=C(O)[C@H](O)[C@@H](O)C(=O)O	inactive
Cc1nc(C(N)=O)nc2ccccc12	inactive
C[C@]12CCC(=O)C=C1[C@@H]1CC1[C@H]1[C@H]3[C@@H]4C[C@H]4[C@@]4(CCC(=O)O4)[C@@]3(C)CC[C@H]12 (stereo not given in full)	inactive
CCCC1CCC(=O)O1 (stereo not given)	inactive
Nc1ccn([C@@H]2O[C@H](CO)[C@@H](OP(=O)(O)O)[C@H]2O)c(=O)n1	inactive
CC1CC(C)C(=O)C1=O (stereo not given)	inactive
CC(=O)OC[C@]12CCC(C)=C[C@H]1O[C@@H]1[C@H](O)[C@@H](OC(C)=O)[C@@]2(C)[C@]12CO2	inactive
CC(=O)CCC1=C(C)CCCC1(C)C	inactive
OC(c1cc(C(F)(F)F)nc2c(C(F)(F)F)cccc12)C1CCCCN1 (stereo not given)	inactive
C[C@@H]1[C@H](C)CC[C@]2(C(=O)O)CC[C@]3(C)C(=CC[C@@H]4[C@@]5(C)C[C@@H](O)[C@H](O)[C@@](C)(CO)[C@H]5CC[C@]43C)[C@@H]12	inactive
C[C@H]1[C@H](C)CC[C@]2(C)CC[C@]3(C)C(=CC(=O)C4[C@@]5(C)CC[C@H](O)C(C)(C)C5CC[C@]43C)[C@H]12 (stereo not given in full)	inactive
O=C(/C=C/c1ccc(O)cc1)OC[C@H]1O[C@@H](Oc2c(-c3ccc(O)cc3)oc3cc(O)cc(O)c3c2=O)[C@H](O)[C@@H](O)[C@@H]1O	inactive
O=C1CCCCCCCCCCCCCCO1	inactive
CC(=O)c1c(O)cc(O)cc1O	inactive
O=C(/C=C/c1ccccc1)OC/C=C/c1ccccc1	inactive
CC(C)c1noc(N2CCC(COc3ccc(-c4ccc(S(C)(=O)=O)cc4)nc3)CC2)n1	inactive

Structure (SMILES)	Potency
CCN1CCN(C(=O)N[C@H](C(=O)N[C@@H]2C(=O)N3C(C(=O)O)=C(CSc4nnnn4C)CS[C@@H]23)c2ccc(O)cc2)C(=O)C1=O	inactive
CC(=O)OCC1=C(C(=O)O)N2C(=O)[C@@H](NC(=O)Cc3ccccc3)[C@H]2SC1	inactive
CC1OC(OC2C(CO)OC(OCC3OC(OC(=O)[C@@]45CCC(C)(C)C[C@@H]4C4=CC[C@@H]6[C@@]7(C)CCC(OC8OCC(O)C(O)C8OC8OC(C)C(O)C(O)C8O)[C@@](C)(CO)C7CC[C@@]6(C)[C@]4(C)CC5)C(O)C(O)C3O)C(O)C2O)C(O)C(O)C1O (stereo not given in full)	inactive
Cc1cc(OCCCc2c(C(=O)O)n(Cc3cccnc3)c3c(-c4c(COc5ccc(N6CCN([S+](C)(=O)[O-])CC6)cc5)nn(C)c4C)cccc23)cc(C)c1Cl	inactive
O=c1cc(-c2ccc(O)c(O)c2)oc2ccccc12	inactive
CC/C=C\CCOC(=O)C(C)C	inactive
CC(=O)O[C@H]1C(=O)[C@@]2(C)C([C@H](OC(=O)c3ccccc3)[C@]3(O)C[C@H](OC(=O)[C@H](O)[C@@H](NC(=O)c4ccccc4)c4ccccc4)C(C)=C1C3(C)C)[C@]1(OC(C)=O)CO[C@@H]1C[C@H]2O (stereo not given in full)	inactive
CC1CCC(C(C)(C)S)C(=O)C1 (stereo not given)	inactive
O=C1CCC[C@H]2[C@@H]3CCCN4CCC[C@H](CN12)[C@H]34	inactive
C/C=C(/C)C(=O)OC1Cc2c(ccc3ccc(=O)oc23)OC1(C)C (stereo not given)	inactive
COc1ccc(C(=O)OC2CC3CCC(C2)[N+]3(C)[O-])cc1OC (stereo not given)	inactive
CCCCCCCCCCOC(C)=O	inactive
OC[C@H]1O[C@@H](O[C@H]2[C@@H](O)[C@@](O)(CO)O[C@@H]2CO)[C@H](O)[C@@H](O)[C@@H]1O	inactive
CCCCCCCCC(=O)OCC	inactive
COC(=O)C1(Cc2ccc(O)cc2)OC(=O)C(O)=C1c1ccc(O)cc1 (stereo not given)	inactive
C[C@H]1O[C@@H](O[C@H]2CC[C@@]3(C)C(CC[C@]4(C)C3C=C[C@]35OC[C@@]6(CCC(C)(C)C[C@H]63)[C@@H](O)C[C@]54C)[C@]2(C)CO)[C@H](O)[C@@H](O[C@@H]2O[C@H](CO)[C@@H](O)[C@H](O)[C@H]2O)[C@H]1O (stereo not given in full)	inactive
COc1ccc([C@@H]2[C@@H](O)[C@H](O)[C@@H](C)N2C)cc1OC	inactive
COc1cc(C(=O)O[C@H]2C/C(C)=C/CC/C(C)=C/[C@@H](O)C2C(C)C)ccc1O (stereo not given in full)	inactive
COc1c2ccc(OCC/C(C)=C/C(=O)C=C(C)C)cc2nc2occc12	inactive
O=Cc1ccc(O)cc1O	inactive
